Source: PubChem
Hits are enriched below; roughly 12% of the tested compounds scored in any of these assays.
AmpC detergent: qHTS Inhibitors of AmpC Beta-Lactamase (assay with detergent) | Potency, µM (highest dose often 114 µM), for inactives: top-dose activity change, negative = inhibition, actives largely listed as inhibitors | 370,000 tested, 0.041% active | AmpC hydrolysis of nitrocefin, absorbance 480 nm, 0.01% Triton | P00811;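 note: 0% = no-compound wells and -100% = no-enzyme wells; nearly all actives have a fitted effect of over 25% in size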
Target sequence (P00811 whole entry, looked up): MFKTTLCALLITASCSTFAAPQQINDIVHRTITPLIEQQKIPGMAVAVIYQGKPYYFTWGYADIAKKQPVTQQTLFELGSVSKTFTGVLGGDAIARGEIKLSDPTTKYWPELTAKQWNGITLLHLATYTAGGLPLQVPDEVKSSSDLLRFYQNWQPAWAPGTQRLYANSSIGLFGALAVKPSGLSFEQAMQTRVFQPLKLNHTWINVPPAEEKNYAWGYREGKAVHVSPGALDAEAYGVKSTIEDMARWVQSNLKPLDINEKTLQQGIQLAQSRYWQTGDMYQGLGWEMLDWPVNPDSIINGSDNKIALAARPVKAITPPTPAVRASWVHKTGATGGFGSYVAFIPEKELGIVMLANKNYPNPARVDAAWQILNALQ
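AmpC (5.3 nM in the dispensed reagent) in 20 mM phosphate pH 7.0 with 0.01% (detergent screen) or 0.0001% Triton X-100 was preincubated with compounds for 15 min at room temperature. Nitrocefin was then added from an 800 uM solution, and hydrolysis was followed at 480 nm.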
SARS PLpro yeast: qHTS of Yeast-based Assay for SARS-CoV PLP. S. cerevisiae expressing SARS-CoV PLpro, growth rescue. Potency, µM (highest dose often 32.9 µM), inactives show at the highest dose activity, positive = growth rescue, usual class: activators. 330,000 tested, 0.19% active. AID 485353, 2010; calls by dose curve; note: 0% is about no effect; nearly all actives have a fitted effect of over 55% in size
Pf growth 96h: Primary qHTS for delayed death inhibitors of the malarial parasite plastid, 96 hour incubation. P. falciparum luciferase reporter growth, 96 h. Potency, µM (top dose mostly 28.7 µM), inactives show at the highest dose activity change, negative = inhibition, actives largely listed as inhibitors. 320,000 tested, 6.9% active. AID 504834, 2011; note: % is set by controls: 0 for no effect and ±100 for the full control effect
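Two parasite generations (96 h, 37 C, 5% CO2) of compound exposure in infected erythrocytes (0.05% parasitemia, 2% hematocrit). Luciferase-reporter P. falciparum; decreased luminescence indicates inhibited growth, aimed at apicoplast-acting delayed death.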
Pf growth 48h: Primary qHTS for delayed death inhibitors of the malarial parasite plastid, 48 hour incubation; P. falciparum luciferase growth in erythrocytes, 48 h; Potency, µM (top dose mostly 28.7 µM), inactives show top-dose activity change, negative = inhibition, actives largely listed as inhibitors; 310,000 tested, 5.9% active; AID 504832, 2011; note: % is set by controls: 0 for no effect and ±100 for the full control effect
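Luciferase-expressing P. falciparum in infected erythrocytes (2% hematocrit, 0.1% parasitemia final) in RPMI 1640/0.5% Albumax were exposed to compound for 48 hours at 37 C, 5% CO2; growth read as luminescence.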
AmpC inh no detg: qHTS Inhibitors of AmpC Beta-Lactamase (assay without detergent); AmpC nitrocefin hydrolysis, absorbance 480 nm, 0.0001% Triton; P00811; Potency, µM (top dose mostly 57.1 µM), without a hit: at the top dose activity change, negative = inhibition, usual class: inhibitors; 330,000 tested, 0.52% active; AID 485341, 2010;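 note: plate controls were no compound for no effect and no enzyme for full effect; nearly all actives have a fitted effect of over 20% in size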
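20 mM phosphate pH 7.0 + 0.01% (detergent screen) or 0.0001% Triton X-100; 5.3 nM AmpC reagent; cpd preinc 15 min RT; nitrocefin (800 uM stock) to start; A480 q20 s × 4 min; Activity was normalised to no-enzyme and no-compound control wells.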
Sm TGR block: qHTS Assay for the Inhibitors of Schistosoma Mansoni Peroxiredoxins; purified TGR, DTNB reduction, TNB absorbance 405 nm; Potency, µM (highest dose often 114 µM), for inactives: at the top dose activity change, negative = inhibition, usual class: inhibitors; 360,000 tested, 3% active; AID 485364, 2010; note: % is set by controls: 0 for no effect and ±100 for the full control effect; nearly all actives have a fitted effect of over 60% in size
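First, TGR (20 nM dispensed) and NADPH were mixed with compound. Second, a 15 min room-temperature incubation followed. Third, further NADPH and then DTNB were added to start the reaction. Finally, TNB absorbance was monitored kinetically.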
Active calls of the source: *; i = inactive; u = inconclusive; x = not tested or not shown; [ ] = another dose, or the depositor's remark. Unless noted, calls come from the whole dose curve; as a rule, active = well fitted curve in the direction sought with a large enough effect; inconclusive = small, poorly fitted or top-dose-only effect, or another doubt; inactive = no such curve, though single readings can be large; an effect the other way counts as inactive or inconclusive. Potency is the fitted concentration of half-maximal effect.

SMILES	AmpC detergent	SARS PLpro yeast	Pf growth 96h	Pf growth 48h	AmpC inh no detg	Sm TGR block
Cn1ccnc1SCC(=O)c1c[nH]c2ccccc12	0%	0%	411%	i	-35%	7%
COc1ccccc1-c1c(C)oc2c(CN3CCCC(C)C3)c(O)ccc2c1=O (centres undefined)	0%	1%	10µM*	13µM*	-19%	12%
CCn1nc(C)c2c(-c3ccccc3)cc(=O)n(C(C)C(=O)NCc3ccc(C)cc3)c21 (centres undefined)	4%	x	x	x	x	-10%
CN1CCc2c(C#N)c(N3CCCCC3)nc(NCc3ccccc3)c2C1	3%	-3%	2.3µM*	u	141%	-24%
Cc1ccccc1NC(=S)N(Cc1ccccc1)Cc1cccnc1	u	1%	-5%	u	1%	17%
O=C(N/N=C/c1c(O)ccc2ccccc12)c1ccc(Br)o1	u	12%	3%	u	-45%	-2%
CC1=CC(=C(C#N)c2nc3ccccc3s2)C=C(C)N1Cc1ccco1	0%	9%	x	3.3µM*	-15%	1%
COc1ccc(CC(=O)Nc2ccc(-c3noc(-c4cccc(OC)c4)n3)cc2)cc1	-2%	4%	-18%	22%	-22%	-9%
COc1cccc(CNC(=O)COCc2cc(-c3ccc4c(c3)OCO4)on2)c1	-7%	x	x	x	x	0%
Cc1cc(C)c(CN2CCN(C(=O)Cn3cnc4c(NCc5ccccc5)ncnc43)CC2)c(C)c1	x	1%	x	x	-1%	x
Cc1ccc(S(=O)(=O)N(C)C)cc1NC(=S)NCCCn1ccnc1	u	-3%	4%	-11%	-16%	u
COc1ccc(-c2nn(C)c3sc(C(=O)NCCN(C)C)cc23)cc1OC	-2%	3%	56%	0%	-4%	7%
Cc1cnc(CN(C)Cc2c(C(=O)N3CCCCCCC3)nc3ccc(Cl)cn23)[nH]1	-17%	-2%	u	u	20%	-24%
CCOC(=O)CSc1nc(-c2ccccn2)ncc1OC	9%	1%	u	0%	-5%	5%
O=C(COC(=O)c1cc(-c2ccco2)nc2ccccc12)NCc1ccc2c(c1)OCO2	u	15%	-11%	-18%	-52%	8.9µM*
Cc1cccc(N2C(=O)c3cccc4c(N(C)CCO)ccc(c34)C2=O)c1	u	-3%	5.9µM*	u	16%	-15%
Cc1ccc(NC(=O)c2ccc(OC(=O)c3ccco3)cc2)cc1	u	3%	4%	189%	-15%	10%
CCOc1c(Br)cc(/C=N\NC(=O)c2ccccc2)cc1OC	-1%	-6%	8.3µM*	5.2µM*	-54%	-8%
O=C(/C=C/c1ccco1)NCc1ccc2c(c1)OCO2	-1%	4%	-4%	8%	-25%	14µM*
O=C(/C=C/c1ccc2c(c1)OCO2)c1ccco1	-2%	-56%	6.6µM*	34%	-18%	-26%
N#C/C(=C/c1ccc(Br)o1)C(N)=S	-7%	-1%	12µM*	u	-38%	3.5µM*
COc1ccccc1NC(=O)c1sc2nc(N3CCOCC3)c3c(c2c1N)CC(C)(C)OC3	20%	x	x	x	x	0%
COc1ccc(Nc2c3c(c(C#N)c4nc5ccccc5n24)CCC3)cc1	1%	u	9.3µM*	u	-30%	-5%
CCN(CC)CCSc1nnc2c3ccccc3n(Cc3ccccc3)c2n1	-14%	4%	u	5.2µM*	111%	0%
CCN(CC(=O)Nc1ccc(NC(C)=O)cc1)C(=O)/C=C/c1cccs1	8%	-4%	-11%	12%	-9%	-12%
SMILES	AmpC detergent	SARS PLpro yeast	Pf growth 96h	Pf growth 48h	AmpC inh no detg	Sm TGR block
C=CCOC(=O)C1=C(C)NC(=S)NC1/C=C/c1ccccc1 (centres undefined)	7%	4%	u	u	-49%	13%
COC(=O)c1ccc2c(=O)n(CC3CCCO3)c(SCC(=O)Nc3ccccc3OC)nc2c1 (centres undefined)	-2%	-2%	56%	u	-14%	8%
COc1ccc(-n2nnc3c(=O)n(Cc4cc(C)ccc4C)cnc32)cc1	-1%	0%	5.2µM*	-19%	-1%	13%
OC(c1ccccc1)(c1ccc(Cl)cc1)C1CN2CCC1CC2 (centres undefined)	-4%	0%	8.3µM*	u	15%	0%
O=C(Cc1ccc([N+](=O)[O-])cc1)Nc1ccc2c(c1)OCO2	1%	-5%	-43%	-12%	-24%	-4%
COc1cc(SC)ccc1C(=O)NNC(=O)c1cc(C)oc1C	3%	4%	183%	158%	-12%	-1%
COc1cc(/C=c2\s/c(=C(/C#N)C(=O)N3CCCC3)n(-c3ccccc3)c2=O)ccc1O	-5%	-9%	20%	x	-29%	18%[11.4 µM]
COc1ccc(Oc2ncccc2[N+](=O)[O-])cc1	-10%	1%	12µM*	u	-17%	9%
COc1cc(NC(=S)Nc2cccc(Cl)c2Cl)c(OC)cc1Cl	3%	2%	2.9µM*	u	-34%	0%
COc1ccc(NC(=O)CN2C(=O)NC(c3ccccc3)(c3ccccc3)C2=O)cc1	1%	-2%	27%	-20%	-27%	10%
O=C(CCn1cnnn1)NC1CCCN(Cc2ccccc2F)C1 (centres undefined)	3%	-1%	13µM*	10%	-10%	2%
Nc1nonc1C(=O)N/N=C/c1ccc([N+](=O)[O-])o1	7%	-4%	u	u	-21%	20µM*
O=C(CSc1ncn[nH]1)NCCC(c1ccccc1)c1ccccc1	-1%	2%	10µM*	u	-14%	2%
Cc1cc(C)cc(NC(=O)Cn2nnc(-c3ccccc3F)n2)c1	4%	x	x	x	x	7%
